KDM5B inhibitor – KDM5B demethylase inhibition | KDM5B demethylase, FDH-coupled NADH fluorescence (FDH is formaldehyde dehydrogenase) | AID 1347165 | 2.6% of 220,000 active | Q9UGL1 | Potency, µM (doses to about 57.7 µM), hits mostly inhibitors; active means well fitted inhibition curve with a large enough effect; further: nearly all actives have a fitted effect of over 70% in size
Target sequence (Q9UGL1 whole entry, looked up): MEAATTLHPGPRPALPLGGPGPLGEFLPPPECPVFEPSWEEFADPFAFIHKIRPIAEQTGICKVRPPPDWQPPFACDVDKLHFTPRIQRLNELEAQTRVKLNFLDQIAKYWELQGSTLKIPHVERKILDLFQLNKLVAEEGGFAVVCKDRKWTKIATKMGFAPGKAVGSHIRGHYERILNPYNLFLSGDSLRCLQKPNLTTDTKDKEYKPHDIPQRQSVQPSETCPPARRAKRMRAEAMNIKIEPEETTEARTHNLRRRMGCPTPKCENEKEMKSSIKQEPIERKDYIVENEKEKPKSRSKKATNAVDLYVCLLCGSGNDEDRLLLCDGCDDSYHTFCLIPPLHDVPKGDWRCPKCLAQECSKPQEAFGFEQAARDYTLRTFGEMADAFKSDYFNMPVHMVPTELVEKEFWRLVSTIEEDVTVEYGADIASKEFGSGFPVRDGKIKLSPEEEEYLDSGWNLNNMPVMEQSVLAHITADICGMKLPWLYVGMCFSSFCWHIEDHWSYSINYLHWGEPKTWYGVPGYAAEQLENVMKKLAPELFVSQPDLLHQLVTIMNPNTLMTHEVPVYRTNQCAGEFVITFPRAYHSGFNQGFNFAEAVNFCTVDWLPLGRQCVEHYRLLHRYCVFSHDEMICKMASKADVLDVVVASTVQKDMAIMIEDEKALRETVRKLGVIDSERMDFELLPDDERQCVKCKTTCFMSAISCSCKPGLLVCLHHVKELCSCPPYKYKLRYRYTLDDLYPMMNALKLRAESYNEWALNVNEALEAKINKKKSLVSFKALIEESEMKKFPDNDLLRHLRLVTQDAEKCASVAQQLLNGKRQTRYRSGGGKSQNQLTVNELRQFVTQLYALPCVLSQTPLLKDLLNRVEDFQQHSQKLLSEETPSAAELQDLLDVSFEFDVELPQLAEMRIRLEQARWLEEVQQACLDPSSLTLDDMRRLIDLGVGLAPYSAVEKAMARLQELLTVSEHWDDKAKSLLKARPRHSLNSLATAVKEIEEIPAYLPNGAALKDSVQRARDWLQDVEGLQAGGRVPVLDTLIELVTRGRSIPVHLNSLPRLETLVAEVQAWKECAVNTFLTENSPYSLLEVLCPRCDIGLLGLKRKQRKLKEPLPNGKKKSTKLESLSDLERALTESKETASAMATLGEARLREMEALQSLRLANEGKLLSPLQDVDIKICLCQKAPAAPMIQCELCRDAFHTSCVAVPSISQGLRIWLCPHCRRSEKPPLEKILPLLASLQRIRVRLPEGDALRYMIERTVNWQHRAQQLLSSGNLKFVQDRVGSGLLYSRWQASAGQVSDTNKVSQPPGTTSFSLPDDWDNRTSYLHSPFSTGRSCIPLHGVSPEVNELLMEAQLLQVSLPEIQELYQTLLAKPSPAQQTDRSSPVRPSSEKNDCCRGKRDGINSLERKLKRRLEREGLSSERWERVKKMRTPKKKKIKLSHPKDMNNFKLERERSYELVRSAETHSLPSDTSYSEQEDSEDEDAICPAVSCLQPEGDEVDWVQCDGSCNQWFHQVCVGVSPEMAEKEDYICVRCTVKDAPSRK
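Coupled FDH/NAD⁺ fluorescence readout. KDM5BΔAP 200 nM final; compound titration, 10 min RT preincubation; substrate mix 12.5 µM H3K4me3, 25 µM 2-OG, 50 µM Fe(II), 100 µM ascorbate, 0.25 mM NAD⁺, 0.25 U/mL FDH; ΔRFU over 30 min.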
Of the large screens only hits and unclear results are named; the others gave an inactive call. The full list was thinned out, with hits kept by preference.

O=C(O)CCC(=O)N[C@H]1CO[C@H]2[C@@H]1OC[C@@H]2Nc1nccc(-c2cccc(F)c2)n1	KDM5B inhibitor 32µM
Cc1ccc(CNC(=O)c2nc(S(=O)(=O)Cc3ccccc3C)ncc2Cl)cc1	none
CC(=O)N1CCN(C(=O)CCc2nc3ccc(F)cc3[nH]2)CC(O)C1 (stereo not given)	none
O=C(NCc1nnc2c(-c3nc(C4CC4)no3)cccn12)c1cccc2[nH]ccc12	none
COc1cc(-c2onc(C)c2C(=O)NCCc2ccc(F)cc2)cc(OC)c1OC	KDM5B inhibitor 28.2µM
COc1cccc2sc(NC(=O)c3ccc4c(c3)OCCO4)nc12	none
CC(=O)c1ccc(NC(=O)O[C@@H]2CO[C@H]3[C@@H]2OC[C@@H]3n2nnnc2-c2ccccc2)cc1	none
CCOCCn1cc(C2CCN(S(=O)(=O)c3cccc(Cl)c3C)CC2)c2ccccc21	KDM5B inhibitor 28µM
O=C(O)c1ccc(/C=C/C(=O)c2cccc(N3CCOCC3)c2)cc1	none
Cc1ccc(C)c(/C=C(/C#N)S(C)(=O)=O)c1	none
CCCNC(=O)N1CCC(Oc2ccccc2-c2nc(-c3ccncc3)no2)C1 (stereo not given)	none
Fc1cccc(Cc2noc(-c3nc(-c4ccccc4)no3)n2)c1	none
O=C(NC1CCCN(c2cc(N3CCCC3)ncn2)C1)c1ccccc1 (stereo not given)	none
O=C(NCc1ccccc1F)c1ccc(-c2ccccc2)cc1	none
COc1ccc(-c2ccnc3ncnn23)c(F)c1	KDM5B inhibitor 28µM
Cc1ccccc1C(=O)N1C2CCCC1CC(=O)C2	none
COc1ccc(C(=O)N2CCC3(C2)C(=NC2CCCC2)NC(=O)N3c2cccnc2)cc1 (stereo not given)	none
CN1CCC(Cn2ccc3c(N4CCOCC4)nc(-c4cccc5[nH]ncc45)cc32)CC1	none
COc1ccc(C(=O)NC2CCN(c3cc(-c4cccs4)[nH]n3)C2)cc1OC (stereo not given)	KDM5B inhibitor 11µM
Fc1ccc(-c2noc([C@@H]3CCCN3Cc3ccc(C(F)(F)F)cc3)n2)nc1	none
CCOc1ccc(N(Cc2nnc3n2CCCCC3)C(=O)Nc2ccccc2C)cc1	none
Cc1cccc(N2Cc3c(ncnc3N3CCOCC3)CN(C)C2=O)c1	none
COC(=O)[C@@H]1Cc2c([nH]c3ccccc23)C2CCC(=O)N21 (stereo not given in full)	none
Cc1noc(C)c1CCC(=O)NC(c1cnn(C)c1)C1CC(O)C1 (stereo not given)	none
Cc1nc(CN2CC3(CCN(C)C3)c3cc(C(=O)NCCc4ccccc4)ccc32)cs1 (stereo not given)	KDM5B inhibitor 28.2µM
CN1CCC2(C1)CN(CC1CC1)c1ccc(C(=O)NC3CCC3)cc12 (stereo not given)	KDM5B inhibitor 35.5µM
OC(COc1cccc(CN2CCC(c3ncon3)CC2)c1)CN1CCOCC1 (stereo not given)	none
Clc1ccc(-c2nn3c(CN4CCOCC4)nnc3s2)cc1	none
Cc1sc(NC(=O)c2ccccc2)c(C(c2cccs2)N2CCOCC2)c1C (stereo not given)	none
O=C(c1ccccc1)N1CCC2(CC1)C(=NC1CCCCC1)NC(=O)N2c1cccnc1	none
C[C@@H](NC(=O)C[C@@H]1c2nc(NC(=O)CC(C)(C)C)sc2C[C@@H]2[C@](C)(CO)[C@H](O)CC[C@]21C)c1ccccc1	none
COCCN1Cc2ccc(NCc3ccccc3)nc2C(C)(C(=O)Nc2ccn(C)n2)C1 (stereo not given)	KDM5B inhibitor 35µM
COCCCNC(=O)Cc1csc2nc(C)c(-c3cc(C)n(-c4ccccc4F)n3)c(=O)n12	KDM5B inhibitor 28µM
O=C(c1ccccc1)N1CCC2(CC1)N=C(c1ccc(Br)cc1)NO2	none
Cc1ccccc1-c1onc(C)c1C(=O)NCCOC(C)C	none
O=C(Nc1nonc1-c1ccc2c(c1)CCCC2)c1cccs1	none
CNC(=O)[C@@H]1CN(C(=O)c2cccnc2)C[C@H]1COC	none
COc1ccccc1CNC(=O)C[C@@H]1c2nc(-c3cccnc3)sc2C[C@@H]2[C@](C)(CO)[C@H](O)CC[C@]21C	KDM5B inhibitor 25µM
C[C@H]1[C@@H]2[C@@H](O)C([C@H](C)C(=O)N(C)Cc3ccccc3)CC[C@@]2(C)CC[C@@H]1NC(=O)Cc1ccccc1 (stereo not given in full)	none
CC(=O)c1c(C)cc(C)c(COC(=O)c2ccccn2)c1C	none
Cc1ccc(COc2ccccc2C2C3=C(CC(C)(C)CC3=O)OC3=C2C(=O)CC(C)(C)C3)cc1	none
O=S(=O)(c1ccc(Cl)cc1)c1nnn2c1nc(N1CCOCC1)c1ccccc12	none

Bioassay records as filed in PubChem BioAssay.
